Reference: the supplement of paper PMC7156485
Counter-ions that a name gives are not always drawn. ± gives the standard deviation of the averaged measurements.

Experiments:
Conditions in all cases: concentration: 10 µM; 24 h
[1] = tested on: HCC1569; assay: cell number relative to DMSO (% of DMSO); higher = more cells (less growth inhibition / toxicity)
Method in brief: (§1)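 Cells were seeded at 800 per well in 384-well plates with RPMI containing 10% FBS; both HCC1569 and TDF lines were used. Compounds were added at 10 µM for 24 h at 37 °C, in triplicate, before fixation in 3.7% formaldehyde and staining with a rabbit anti-H1.0 antibody, an AlexaFluor 647 secondary and DAPI. H1.0 nuclear intensity or cell number is reported as percent of the plate control using the median of replicates, and HCC1569 values were smoothed for positional effects.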

[2] = tested on: TDF; assay: as above
Method in brief: as §1

[3] = tested on: TDF; assay: H1.0 immunofluorescence intensity relative to DMSO (% of DMSO); higher = stronger H1.0 induction, active = 120 or more
Method in brief: as §1

[4] = tested on: HCC1569; assay: H1.0 immunofluorescence intensity relative to DMSO (% of DMSO); higher = stronger H1.0 induction, active = 140 or more
Method in brief: as §1
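Throughout, for H1.0 immunofluorescence intensity relative to DMSO: TDF is a line of transformed human dermal fibroblasts of mesenchymal origin.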
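Throughout, for cell number relative to DMSO: TDF denotes transformed human dermal fibroblasts of mesenchymal origin.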

| Compound | cell number [1] | cell number [2] | H1.0 immunofluorescence intensity [3] | H1.0 immunofluorescence intensity [4] |
| --- | --- | --- | --- | --- |
| O=C1CC(c2ccc(O)cc2)Oc2cc(O)cc(O)c21 (stereo unspecified) [Naringenin] | 99.9 | 110 | 90.6 (inactive) | 85.4 (inactive) |
| COC(=O)c1cc(OC)c2c(c1-c1c(CO)cc(OC)c3c1OCO3)OCO2 | 104 | 99.8 | 98.6 (inactive) | 109 (inactive) |
| CCC(Sc1nnc2c(n1)[nH]c1ccccc12)C(=O)N1c2ccccc2Sc2ccccc21 (stereo unspecified) | 96.4 | 96.3 | 103 (inactive) | 700 (active) |
| CC(=O)NC(CSCC=C(C)CCC=C(C)CCC=C(C)C)C(=O)O (stereo unspecified) [Acetyl-farnesyl-cysteine] | 100 | 104 | 97.2 (inactive) | 96.3 (inactive) |
| COc1cc2c(cc1-c1c(C)noc1C)ncc1[nH]c(=O)n([C@H](C)c3ccccn3)c12 | 75 | 66.3 | 138 (active) | 218 (active) |
| Brc1ccc(C2CN3CCSC3=N2)cc1.O=C(O)C(=O)O (stereo not drawn) [S(-)-p-Bromotetramisole oxalate] | 107 | 107 | 99.6 (inactive) | 94.6 (inactive) |
| CNCCC(Oc1ccccc1C)c1ccccc1 (stereo unspecified) [Tomoxetine] | 101 | 112 | 103 (inactive) | 102 (inactive) |
| O=C(O)C(O)C(O)C(=O)O.O=C(c1ccc(F)cc1)C1CCN(CCn2c(=O)[nH]c3ccccc3c2=O)CC1 [Ketanserin tartrate] | 96.9 | 93.1 | 106 (inactive) | 104 (inactive) |
| COc1cc(CC(=O)O)ccc1O [4-Hydroxy-3-methoxyphenylacetic acid] | 105 | 106 | 102 (inactive) | 97 (inactive) |
| C#CC1(O)CCC2C3C(C)CC4=C(CCC(=O)C4)C3CCC21C (stereo unspecified) [Tibolone] | 100 | 96.7 | 102 (inactive) | 110 (inactive) |
| Br.Oc1ccc(C2CNCc3sccc32)cc1O (stereo unspecified) | 100 | 96.3 | 94.4 (inactive) | 112 (inactive) |
| CC(C=CC1=C(C)CCCC1(C)C)=CC=CC(C)=CC(=O)O [13-cis Retinoic acid] | 98.1 ± 4.4 | 104 ± 2.9 | 92.9 (inactive) | 111 (inactive) |
| O=C(NCCCNc1nc(Nc2cccc(NC(=O)N3CCCC3)c2)ncc1I)c1cccs1 | 62 | 42.3 | 114 (inactive) | 134 (inactive) |
| CC1CCC2(C(=O)O)CCC3(C)C(=CCC4C5(C)CC(O)C(O)C(C)(CO)C5C(O)CC43C)C2C1C (stereo unspecified) [Madecassic acid] | 105 | 102 | 91.6 (inactive) | 91.7 (inactive) |
| O=C1NC(=O)C(c2ccccc2[N+](=O)[O-])=C1Nc1ccc(O)c(Cl)c1 | 96.8 | 107 | 97.8 (inactive) | 111 (inactive) |
| Cl.Cl.Fc1ccc(C(c2ccc(F)cc2)N2CCN(CC=Cc3ccccc3)CC2)cc1 [Flunarizine.2HCl] | 97.6 | 105 | 92.2 (inactive) | 112 (inactive) |
| CCCCCCCCC=CCCCCCCCC(=O)O [9(E)-Octadecenoic acid] | 100 | 108 | 94.9 (inactive) | 101 (inactive) |
| CC(=O)OC1(C(C)=O)CCC2C3C=C(Cl)C4=CC(=O)C5CC5C4(C)C3CCC21C (stereo unspecified) [Cyproterone Acetate] | 107 | 93.8 | 103 (inactive) | 99.8 (inactive) |
| CC1CCCC(C)N1NC(=O)c1ccc(Cl)c(S(N)(=O)=O)c1 (stereo unspecified) [Clopamide] | 100 | 104 | 94.9 (inactive) | 104 (inactive) |
| CC(=O)CCCCn1c(=O)c2c(ncn2C)n(C)c1=O [Pentoxifylline] | 103 ± 4.1 | 106 ± 5.2 | 92.8 (inactive) | 105 (inactive) |
| CN1CCN(CCCN2c3ccccc3Sc3ccc(C(F)(F)F)cc32)CC1.Cl.Cl [Trifluoperazine.2HCl] | 94.5 | 108 | 97 (inactive) | 122 (inactive) |
| c1ccc(C(OC2CCN(CCCc3nn[nH]n3)CC2)c2ccccc2)cc1 [4-(benzhydryloxy)-1-[3-(1H-tetraazol-5-yl)propyl]piperidine] | 104 | 102 | 92.8 (inactive) | 107 (inactive) |
| Cc1ccc(C(=O)COC(=O)c2cccc(NC(=O)c3ccc([N+](=O)[O-])cc3[N+](=O)[O-])c2)cc1 | 76.5 | 67.7 | 110 (inactive) | 152 (active) |
| CCN1CCCC1CNC(=O)c1c(O)c(Cl)cc(Cl)c1OC (stereo not drawn) [S(-)-Raclopride] | 102 | 97.5 | 95.7 (inactive) | 104 (inactive) |
| Cc1cnc(-c2cnc(NCCNc3ccc(C#N)cn3)nc2-c2ccc(Cl)cc2Cl)[nH]1 | 70.4 | 74.4 | 114 (inactive) | 112 (inactive) |

| Compound | cell number [1] | cell number [2] | H1.0 immunofluorescence intensity [3] | H1.0 immunofluorescence intensity [4] |
| --- | --- | --- | --- | --- |
| CN1C2CCC1CC(OC(=O)c1c[nH]c3ccccc13)C2 (stereo unspecified) [Tropisetron] | 102 | 92.9 | 101 (inactive) | 112 (inactive) |
| O.O=c1c(O)c(-c2ccc(O)cc2O)oc2cc(O)cc(O)c12 | 104 | 94.5 | 100 (inactive) | 98.8 (inactive) |
| CS(=O)(=O)O.Cc1c(O)cccc1C(=O)NC(CSc1ccccc1)C(O)CN1CC2CCCCC2CC1C(=O)NC(C)(C)C (stereo unspecified) [Nelfinavir mesylate] | 102 | 112 | 90.6 (inactive) | 116 (inactive) |
| COC(=O)/C=C/c1cccc(N(Cc2ccc(-c3ccc(N(C)C)cc3)cc2)C(=O)C2CCCCC2)c1 | 91.5 | 95.9 | 90.7 (inactive) | 106 (inactive) |
| CC1(C)CNc2cc(NC(=O)c3cccnc3NCc3ccncc3)ccc21 [Motesanib] | 90 | 91.4 | 107 (inactive) | 106 (inactive) |
| CCCCCCCCOC(=O)C=Cc1ccc(O)c(O)c1 [n-Octyl caffeate] | 54.1 | 78.8 | 93.6 (inactive) | 120 (inactive) |
| CCCCCCCCCCCCCCCCOP(=O)([O-])OCC[N+](C)(C)C [Miltefosine] | 97.1 | 109 | 92.7 (inactive) | 113 (inactive) |
| COc1ccc(C=C2c3ccccc3C(=O)c3ccccc32)cc1O [10-(3-hydroxy-4-methoxybenzylidene)-9(10H)-anthracenone] | 62.7 | 10.4 | 189 (active) | 207 (active) |
| CC1(COc2ccc(CC3SC(=O)NC3=O)cc2)CCCCC1 (stereo unspecified) [Ciglitizone] | 102 | 105 | 96.5 (inactive) | 90.5 (inactive) |
| CNCCCC12CCC(c3ccccc31)c1ccccc12.Cl [Maprotiline.HCl] | 100 | 90.4 | 94.5 (inactive) | 119 (inactive) |
| CCCCCN(CCCCC)C(=O)C(CCC(=O)[O-])NC(=O)c1ccc(Cl)c(Cl)c1.[Na+] (stereo unspecified) [Lorglumide sodium] | 103 | 107 | 100 (inactive) | 89.8 (inactive) |
| CN1CCCC1c1cccnc1.O=C(O)C(O)C(O)C(=O)O.O=C(O)C(O)C(O)C(=O)O (single isomer, unassigned; (-)) [(-)-Nicotine hydrogen tartrate salt] | 102 | 103 | 90 (inactive) | 99.2 (inactive) |
| CCOc1cc(N2CCC(O)CC2)ccc1Nc1ncc2c(n1)N(C)c1ccccc1C(=O)N2C | 85.6 | 72.2 | 117 (inactive) | 169 (active) |
| COc1ccc(-c2cc(=S)ss2)cc1 [Anethole-trithione] | 102 | 92.7 | 96.7 (inactive) | 103 (inactive) |
| CCCCCC=CCC=CCCCCCCCC(=O)NCC(=O)O [N-Linoleoylglycine] | 105 | 101 | 96.8 (inactive) | 103 (inactive) |
| COc1c(O)c2c(=O)cc(OC)c3c4c(OC)cc(=O)c5c(O)c(OC)c6c(c(c1CC(C)(O)C6C(C)=O)c23)c54 (stereo unspecified) [Hypocrellin A] | 75.8 | 67.1 | 97.2 (inactive) | 108 (inactive) |
| Cc1cc(I)ccc1Nc1c(C(=O)NOCC2CC2)cc(F)c(F)c1F | 97.2 | 95.6 | 91.1 (inactive) | 116 (inactive) |
| COC(=O)Nc1nc2ccc(C(=O)c3ccc(F)cc3)cc2[nH]1 [Flubendazole] | 65.9 | 9.66 | 151 (active) | 168 (active) |
| Cc1cc(CS(=O)(=O)c2ccccc2)cc(OCc2ccc(CN3CCC[C@@H]3CO)cc2)c1 [PF-543 hydrochloride] | 95.8 | 90.2 | 102 (inactive) | 122 (inactive) |
| CN(C)CCCN1c2ccccc2CCc2ccccc21.Cl [Imipramine hydrochloride] | 108 | 98.4 | 97.2 (inactive) | 105 (inactive) |
| CCS(=O)(=O)CCn1c([N+](=O)[O-])cnc1C [Tinidazole] | 107 | 104 | 102 (inactive) | 105 (inactive) |
| CC1(C)OC2CC(=O)OCC23C1CC(=O)C1(C)C3CCC2(C)C(c3ccoc3)OC(=O)C3OC321 (stereo unspecified) [Limonin] | 103 | 104 | 92.2 (inactive) | 90 (inactive) |
| Cc1cc(Nc2nc(-c3ccccc3)nc3ccccc23)n[nH]1 [GSK-3 Inhibitor XIII] | 57 | 46.1 | 112 (inactive) | 182 (active) |
| CC1(C)CC=C(c2cnc3ccccc3c2)c2cc(C(=O)Nc3ccc(C(=O)O)cc3)ccc21 | 99.8 | 99.3 | 97.3 (inactive) | 96.8 (inactive) |
